PubChem BioAssay
Activity calls are given as the source filed them.

Each molecule was assayed against NADPH oxidase 2 (Homo sapiens) (UniProt P04839) (assay: compounds shifting NOX2 Amplex Red fluorescence – cell-based, HEK293-NOX2, PMA-stimulated, NOX inhibitor project, primary screen (AID 1159; note: test concentration not given here)). Conditions: 45 min, higher = more signal, called active from +8 up or from −8 down.
Sequence of NADPH oxidase 2 (Homo sapiens) (P04839 whole entry, looked up): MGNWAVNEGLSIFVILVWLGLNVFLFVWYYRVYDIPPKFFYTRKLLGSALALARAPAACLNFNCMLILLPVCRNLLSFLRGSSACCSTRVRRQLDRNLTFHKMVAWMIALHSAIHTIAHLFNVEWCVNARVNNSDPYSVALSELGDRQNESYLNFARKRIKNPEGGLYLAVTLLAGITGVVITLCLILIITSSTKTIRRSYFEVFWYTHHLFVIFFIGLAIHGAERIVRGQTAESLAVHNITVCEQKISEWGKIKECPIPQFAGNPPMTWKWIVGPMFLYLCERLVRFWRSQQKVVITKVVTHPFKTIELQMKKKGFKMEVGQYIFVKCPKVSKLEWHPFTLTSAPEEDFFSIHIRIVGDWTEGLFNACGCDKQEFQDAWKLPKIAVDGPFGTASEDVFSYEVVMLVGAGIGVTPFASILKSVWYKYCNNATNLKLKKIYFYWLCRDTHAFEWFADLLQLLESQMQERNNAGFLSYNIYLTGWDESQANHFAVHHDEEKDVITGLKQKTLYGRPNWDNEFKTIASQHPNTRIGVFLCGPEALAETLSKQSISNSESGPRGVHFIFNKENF

z-score, inactive:
COC(=O)[C@@]1(Cc2ccc(F)cc2)[C@H]2c3cc(C(=O)N(C)C)n(CCF)c3C[C@H]2CN1C(=O)c1ccccc1 0.532
COC(=O)[C@@]1(Cc2ccccc2)[C@H]2c3cc(C(=O)N(C)C)n(Cc4ccc(Cl)c(C(F)(F)F)c4)c3C[C@H]2CN1C(=O)c1ccccc1 0.0852
COc1ccc(NN2C(C(O)c3ccc(F)cc3)C=CC3C(=O)N(C4CCCCC4)C(=O)C32)cc1 (centres undefined) -1.73
[N-]=[N+]=NCc1ccccc1C[C@@]1(C(N)=O)N=C(c2ccc(OCCCO)cc2)O[C@@H]1c1ccccc1N=[N+]=[N-] 0.0502
O=C1O[C@H](c2ccccc2)[C@H](c2ccccc2)N2[C@H]1[C@@H](C(=O)Nc1nc3ccccc3s1)[C@]1(C(=O)Nc3ccccc31)[C@H]2c1ccccc1OCCO 1.47
CC(C)c1ccc(NN2C(C(O)C(C)c3ccccc3)C=CC3C(=O)N(c4ccccc4)C(=O)C32)cc1 (centres undefined) -0.818
COCCCNC(=O)[C@]1(Cc2ccccc2N=[N+]=[N-])N=C(c2ccc(OCCCO)cc2)O[C@@H]1c1ccccc1 -2.28
COC(=O)[C@@]1(Cc2ccc(OC)cc2)[C@H]2c3cc(C(=O)N(C)C)n(Cc4c(CO)[nH]cc(C)c4=O)c3C[C@H]2CN1C(=O)c1ccccc1 -0.0394
COC(=O)C(CC#Cc1ccc2c(c1)[C@]1(C(=O)N2)[C@H](c2ccc(OCCO)cc2)N2[C@H](c3ccccc3)[C@H](c3ccccc3)OC(=O)[C@H]2[C@@H]1C(N)=O)C(=O)OC 1.56
